In the supplement of paper PMC11732987, “Enantioselective OTUD7B fragment discovery through chemoproteomics screening and high-throughput optimisation” (Communications Chemistry, 2025):

Experiments:
Assay in all cases: log2 ratio of Biotin-Ahx-Ub-VS probe labelling (fragment/DMSO); higher = less target engagement (more negative = stronger competition), active = hit call of the paper (q ≤ 0.05, log2 ratio ≤ -1)
Settings in all cases: compound concentration: 200 uM; treatment time: 3 h
USP34 = USP34 (UniProt Q70CQ2)
Sequence of USP34 (Q70CQ2 whole entry, the tested form may be a part): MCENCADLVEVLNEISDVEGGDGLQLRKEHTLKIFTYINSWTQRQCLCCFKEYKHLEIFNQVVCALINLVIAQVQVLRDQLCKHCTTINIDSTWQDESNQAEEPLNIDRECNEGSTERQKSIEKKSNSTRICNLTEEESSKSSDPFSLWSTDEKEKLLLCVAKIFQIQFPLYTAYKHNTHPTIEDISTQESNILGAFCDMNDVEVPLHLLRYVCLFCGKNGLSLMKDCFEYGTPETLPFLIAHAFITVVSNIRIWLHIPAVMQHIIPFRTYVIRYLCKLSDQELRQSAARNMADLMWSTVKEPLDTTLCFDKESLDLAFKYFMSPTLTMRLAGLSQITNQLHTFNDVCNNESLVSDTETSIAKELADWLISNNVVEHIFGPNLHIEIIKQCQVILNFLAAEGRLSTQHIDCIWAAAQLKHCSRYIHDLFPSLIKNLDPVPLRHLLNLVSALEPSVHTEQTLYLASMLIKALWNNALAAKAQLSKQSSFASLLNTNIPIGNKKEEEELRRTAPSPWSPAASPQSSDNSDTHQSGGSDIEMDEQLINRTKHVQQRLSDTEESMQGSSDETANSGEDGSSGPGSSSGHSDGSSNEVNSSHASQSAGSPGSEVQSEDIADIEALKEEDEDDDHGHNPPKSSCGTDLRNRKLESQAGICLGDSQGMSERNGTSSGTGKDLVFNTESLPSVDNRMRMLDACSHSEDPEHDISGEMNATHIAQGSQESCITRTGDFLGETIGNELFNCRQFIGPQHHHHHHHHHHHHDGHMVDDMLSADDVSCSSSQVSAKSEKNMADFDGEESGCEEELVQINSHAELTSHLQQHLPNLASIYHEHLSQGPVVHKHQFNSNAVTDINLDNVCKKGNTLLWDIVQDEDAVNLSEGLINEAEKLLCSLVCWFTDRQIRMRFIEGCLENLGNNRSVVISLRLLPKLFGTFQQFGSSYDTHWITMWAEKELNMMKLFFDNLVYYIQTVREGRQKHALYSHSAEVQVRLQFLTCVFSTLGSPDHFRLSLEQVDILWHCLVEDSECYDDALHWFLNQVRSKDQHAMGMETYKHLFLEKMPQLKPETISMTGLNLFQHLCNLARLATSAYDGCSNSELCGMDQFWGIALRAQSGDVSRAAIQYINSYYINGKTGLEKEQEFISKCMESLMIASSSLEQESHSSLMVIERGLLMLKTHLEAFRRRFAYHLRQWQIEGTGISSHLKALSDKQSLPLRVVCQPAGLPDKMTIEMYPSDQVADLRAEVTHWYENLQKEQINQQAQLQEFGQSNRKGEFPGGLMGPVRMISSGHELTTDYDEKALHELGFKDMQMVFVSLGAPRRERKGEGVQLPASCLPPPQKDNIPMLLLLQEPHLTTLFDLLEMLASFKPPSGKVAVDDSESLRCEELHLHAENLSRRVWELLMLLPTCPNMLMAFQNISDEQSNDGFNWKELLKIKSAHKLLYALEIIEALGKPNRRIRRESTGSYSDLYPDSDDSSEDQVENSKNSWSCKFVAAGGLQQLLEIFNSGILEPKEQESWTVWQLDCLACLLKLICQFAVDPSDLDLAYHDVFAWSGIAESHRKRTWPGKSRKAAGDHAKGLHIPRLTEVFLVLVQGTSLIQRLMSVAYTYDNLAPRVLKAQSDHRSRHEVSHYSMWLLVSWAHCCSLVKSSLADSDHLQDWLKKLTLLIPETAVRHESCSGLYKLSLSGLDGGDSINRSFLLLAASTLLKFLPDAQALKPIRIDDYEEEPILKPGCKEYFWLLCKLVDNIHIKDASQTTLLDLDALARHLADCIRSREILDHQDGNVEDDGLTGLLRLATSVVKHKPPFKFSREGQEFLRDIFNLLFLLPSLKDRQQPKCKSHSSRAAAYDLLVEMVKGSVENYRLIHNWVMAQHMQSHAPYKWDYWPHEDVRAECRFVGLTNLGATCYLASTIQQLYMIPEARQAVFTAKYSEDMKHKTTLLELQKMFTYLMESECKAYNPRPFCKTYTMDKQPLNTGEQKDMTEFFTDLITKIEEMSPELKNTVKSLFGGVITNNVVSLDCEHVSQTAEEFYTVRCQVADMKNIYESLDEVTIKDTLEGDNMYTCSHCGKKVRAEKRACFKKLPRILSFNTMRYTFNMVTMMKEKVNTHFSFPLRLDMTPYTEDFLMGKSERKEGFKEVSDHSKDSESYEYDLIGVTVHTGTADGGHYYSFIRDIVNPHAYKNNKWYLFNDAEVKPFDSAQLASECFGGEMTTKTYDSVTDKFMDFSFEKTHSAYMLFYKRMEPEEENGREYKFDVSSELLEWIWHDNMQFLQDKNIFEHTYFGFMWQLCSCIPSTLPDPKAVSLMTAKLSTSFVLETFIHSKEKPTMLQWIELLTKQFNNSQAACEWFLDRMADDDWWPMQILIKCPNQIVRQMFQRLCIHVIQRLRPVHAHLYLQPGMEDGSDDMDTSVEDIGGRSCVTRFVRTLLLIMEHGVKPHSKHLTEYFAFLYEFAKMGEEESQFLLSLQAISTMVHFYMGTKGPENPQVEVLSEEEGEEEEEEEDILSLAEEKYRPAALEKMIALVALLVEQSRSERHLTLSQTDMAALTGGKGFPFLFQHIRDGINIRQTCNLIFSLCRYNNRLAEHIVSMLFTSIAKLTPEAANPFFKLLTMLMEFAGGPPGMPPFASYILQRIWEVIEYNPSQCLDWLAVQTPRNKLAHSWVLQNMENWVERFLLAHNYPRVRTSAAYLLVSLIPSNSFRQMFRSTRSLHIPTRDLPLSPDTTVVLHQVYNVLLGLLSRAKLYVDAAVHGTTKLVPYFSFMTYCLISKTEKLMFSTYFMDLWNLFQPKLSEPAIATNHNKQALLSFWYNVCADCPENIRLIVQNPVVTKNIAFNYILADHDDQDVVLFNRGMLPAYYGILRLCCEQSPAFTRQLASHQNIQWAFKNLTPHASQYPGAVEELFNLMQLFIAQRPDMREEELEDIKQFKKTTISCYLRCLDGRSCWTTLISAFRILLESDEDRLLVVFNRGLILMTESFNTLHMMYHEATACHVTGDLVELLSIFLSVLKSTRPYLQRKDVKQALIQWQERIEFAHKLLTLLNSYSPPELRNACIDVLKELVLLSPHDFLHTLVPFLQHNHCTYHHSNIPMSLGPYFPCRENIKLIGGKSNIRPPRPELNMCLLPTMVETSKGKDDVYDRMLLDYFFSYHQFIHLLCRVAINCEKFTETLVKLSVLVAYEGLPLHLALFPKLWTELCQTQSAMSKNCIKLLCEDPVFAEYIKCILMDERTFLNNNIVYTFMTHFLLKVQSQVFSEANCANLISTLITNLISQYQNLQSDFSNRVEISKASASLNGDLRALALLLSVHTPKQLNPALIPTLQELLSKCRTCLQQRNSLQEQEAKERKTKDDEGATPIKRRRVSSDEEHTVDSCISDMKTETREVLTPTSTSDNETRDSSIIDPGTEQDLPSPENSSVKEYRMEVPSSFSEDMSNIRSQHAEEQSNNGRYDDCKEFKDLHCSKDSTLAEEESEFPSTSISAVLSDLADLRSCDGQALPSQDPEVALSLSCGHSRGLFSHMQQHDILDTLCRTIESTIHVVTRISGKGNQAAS
Procedure, shortened: (§1)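 Labelled DUBs from HEK293T lysate were NeutrAvidin-enriched, digested with LysC and trypsin, and run by diaPASEF LC-MS/MS. Before that, each 495 µg sample in Tris/CHAPS/IGEPAL buffer with protease inhibitors was treated in triplicate with fragment at 200 µM or vehicle for 3 h, then with Biotin-Ahx-Ub-VS at 0.5 µM final for 1 h. Values are average log2 ratios of fragment over vehicle by unpaired t-test, based on global-median-normalised Spectronaut label-free quantities from proteins with ≥2 unique peptides.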

USP36 = target: T1, USP36 (UniProt Q9P275)
T1 sequence (whole entry): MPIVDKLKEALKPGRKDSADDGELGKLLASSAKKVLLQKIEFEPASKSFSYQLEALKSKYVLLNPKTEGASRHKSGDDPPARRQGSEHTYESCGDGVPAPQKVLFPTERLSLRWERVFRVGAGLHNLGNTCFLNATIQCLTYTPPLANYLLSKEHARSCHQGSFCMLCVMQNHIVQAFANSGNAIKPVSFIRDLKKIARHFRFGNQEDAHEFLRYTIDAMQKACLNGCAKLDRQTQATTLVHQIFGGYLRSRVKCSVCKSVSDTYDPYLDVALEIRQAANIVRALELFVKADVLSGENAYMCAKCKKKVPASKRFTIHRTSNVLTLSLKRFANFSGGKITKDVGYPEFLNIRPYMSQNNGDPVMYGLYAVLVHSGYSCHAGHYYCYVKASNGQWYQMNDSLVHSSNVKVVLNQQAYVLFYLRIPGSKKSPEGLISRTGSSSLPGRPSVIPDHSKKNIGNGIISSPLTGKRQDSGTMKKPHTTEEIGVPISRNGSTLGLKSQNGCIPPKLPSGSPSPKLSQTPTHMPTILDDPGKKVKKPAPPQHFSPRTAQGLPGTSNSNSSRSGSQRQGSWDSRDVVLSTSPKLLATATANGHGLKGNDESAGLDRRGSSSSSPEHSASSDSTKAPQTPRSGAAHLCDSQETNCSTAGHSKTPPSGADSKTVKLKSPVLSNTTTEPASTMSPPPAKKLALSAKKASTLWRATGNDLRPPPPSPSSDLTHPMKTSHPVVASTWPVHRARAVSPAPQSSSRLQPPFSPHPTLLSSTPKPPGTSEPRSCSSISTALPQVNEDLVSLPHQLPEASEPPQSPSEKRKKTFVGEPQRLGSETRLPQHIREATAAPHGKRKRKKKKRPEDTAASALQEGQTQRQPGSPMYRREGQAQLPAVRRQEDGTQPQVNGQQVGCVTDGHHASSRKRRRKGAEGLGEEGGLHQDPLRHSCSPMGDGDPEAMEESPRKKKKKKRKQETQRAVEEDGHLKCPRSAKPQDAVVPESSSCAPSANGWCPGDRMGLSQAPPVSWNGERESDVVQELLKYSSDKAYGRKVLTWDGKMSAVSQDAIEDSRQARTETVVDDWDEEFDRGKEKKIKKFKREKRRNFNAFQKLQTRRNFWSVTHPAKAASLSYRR
Procedure, shortened: as §1

USP38 = target: T2, USP38 (UniProt Q8NB14)
T2 sequence (whole entry): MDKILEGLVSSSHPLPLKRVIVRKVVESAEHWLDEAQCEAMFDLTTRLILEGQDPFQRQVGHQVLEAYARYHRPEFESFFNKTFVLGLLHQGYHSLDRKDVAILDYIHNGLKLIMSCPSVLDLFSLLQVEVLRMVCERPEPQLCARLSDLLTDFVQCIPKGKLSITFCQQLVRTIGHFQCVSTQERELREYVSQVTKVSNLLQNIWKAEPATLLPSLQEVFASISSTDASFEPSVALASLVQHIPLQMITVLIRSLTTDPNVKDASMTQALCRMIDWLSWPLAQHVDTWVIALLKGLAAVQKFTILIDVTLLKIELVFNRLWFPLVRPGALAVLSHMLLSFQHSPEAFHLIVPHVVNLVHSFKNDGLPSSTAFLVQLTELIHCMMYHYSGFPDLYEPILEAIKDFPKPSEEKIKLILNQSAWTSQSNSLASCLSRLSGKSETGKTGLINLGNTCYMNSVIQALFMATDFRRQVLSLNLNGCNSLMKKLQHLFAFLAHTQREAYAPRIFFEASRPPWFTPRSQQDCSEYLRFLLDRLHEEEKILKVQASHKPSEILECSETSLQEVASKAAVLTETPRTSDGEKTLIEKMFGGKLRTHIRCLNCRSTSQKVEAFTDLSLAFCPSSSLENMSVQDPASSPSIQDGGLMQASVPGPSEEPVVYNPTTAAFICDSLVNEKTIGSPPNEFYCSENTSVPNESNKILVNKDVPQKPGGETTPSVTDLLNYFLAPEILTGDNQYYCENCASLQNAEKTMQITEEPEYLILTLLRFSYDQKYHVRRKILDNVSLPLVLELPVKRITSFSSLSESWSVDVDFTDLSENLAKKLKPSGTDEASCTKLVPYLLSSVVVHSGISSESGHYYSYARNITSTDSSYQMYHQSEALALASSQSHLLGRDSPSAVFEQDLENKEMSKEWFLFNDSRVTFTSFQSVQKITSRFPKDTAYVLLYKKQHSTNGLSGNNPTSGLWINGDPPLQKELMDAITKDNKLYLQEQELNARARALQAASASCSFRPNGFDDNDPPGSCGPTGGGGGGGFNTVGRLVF
Procedure, shortened: as §1

USP39 = target: T3, USP39 (UniProt Q53GS9)
T3 sequence (whole entry): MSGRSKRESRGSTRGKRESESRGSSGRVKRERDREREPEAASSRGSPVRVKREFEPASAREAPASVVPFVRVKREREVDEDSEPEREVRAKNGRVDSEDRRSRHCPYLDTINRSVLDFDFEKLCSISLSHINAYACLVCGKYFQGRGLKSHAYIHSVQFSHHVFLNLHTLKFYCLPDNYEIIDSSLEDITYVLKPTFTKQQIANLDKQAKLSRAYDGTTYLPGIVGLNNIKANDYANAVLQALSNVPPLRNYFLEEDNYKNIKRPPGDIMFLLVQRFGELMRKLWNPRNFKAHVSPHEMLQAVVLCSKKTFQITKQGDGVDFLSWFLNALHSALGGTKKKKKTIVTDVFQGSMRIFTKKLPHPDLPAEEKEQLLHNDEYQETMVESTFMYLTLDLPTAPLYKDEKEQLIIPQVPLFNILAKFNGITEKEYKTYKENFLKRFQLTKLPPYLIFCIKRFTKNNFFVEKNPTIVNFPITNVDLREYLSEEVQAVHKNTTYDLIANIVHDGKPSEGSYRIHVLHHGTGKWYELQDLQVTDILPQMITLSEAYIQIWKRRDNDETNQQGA
Procedure, shortened: as §1

USP4 = target: T4, USP4 (UniProt Q13107)
T4 sequence (whole entry): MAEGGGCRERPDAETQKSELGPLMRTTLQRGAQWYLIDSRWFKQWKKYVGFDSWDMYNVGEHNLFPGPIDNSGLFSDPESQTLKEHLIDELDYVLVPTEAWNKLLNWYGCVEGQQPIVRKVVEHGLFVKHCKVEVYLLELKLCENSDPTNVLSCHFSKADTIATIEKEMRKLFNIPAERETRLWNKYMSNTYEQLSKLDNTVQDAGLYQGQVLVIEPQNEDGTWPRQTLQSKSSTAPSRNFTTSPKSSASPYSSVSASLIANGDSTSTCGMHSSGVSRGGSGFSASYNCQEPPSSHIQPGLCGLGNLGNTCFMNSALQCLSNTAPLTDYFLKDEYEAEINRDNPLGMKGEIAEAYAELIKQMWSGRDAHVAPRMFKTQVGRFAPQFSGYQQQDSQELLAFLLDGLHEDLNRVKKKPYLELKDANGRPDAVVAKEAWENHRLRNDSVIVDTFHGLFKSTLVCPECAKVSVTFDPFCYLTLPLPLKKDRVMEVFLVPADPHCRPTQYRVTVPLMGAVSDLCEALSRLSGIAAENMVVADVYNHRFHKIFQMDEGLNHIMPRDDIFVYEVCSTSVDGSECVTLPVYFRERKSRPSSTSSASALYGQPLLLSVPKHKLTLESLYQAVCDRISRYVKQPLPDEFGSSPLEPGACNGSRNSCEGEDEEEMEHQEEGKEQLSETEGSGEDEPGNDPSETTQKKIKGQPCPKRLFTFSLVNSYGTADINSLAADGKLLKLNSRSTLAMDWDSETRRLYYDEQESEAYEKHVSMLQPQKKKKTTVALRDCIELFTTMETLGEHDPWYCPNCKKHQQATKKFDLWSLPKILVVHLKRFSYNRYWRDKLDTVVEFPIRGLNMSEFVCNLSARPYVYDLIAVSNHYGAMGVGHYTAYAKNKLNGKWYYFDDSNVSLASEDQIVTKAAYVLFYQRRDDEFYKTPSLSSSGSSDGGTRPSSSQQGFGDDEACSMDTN
Procedure, shortened: as §1

Measured: log2 ratio of Biotin-Ahx-Ub-VS probe labelling

Cc1n[nH]c(=O)c2c(NC(=O)CCl)oc(C)c12
inactive: USP34 -0.107 | USP36 0.103 | USP38 0.0131 | USP39 0.082 | USP4 0.0593
